Results filed as inconclusive are left out. Entries that show only a call come without a potency. Active and inactive are the calls of the source. The call rests on the fitted dose curve; in most records, active means well fitted inhibition curve with a large enough effect; inconclusive means small, poorly fitted or top-dose-only effect; inactive means flat fitted curve, though single readings scatter.
Target: Aldehyde dehydrogenase, mitochondrial (Homo sapiens) (UniProt P05091)
Assay: qHTS for Inhibitors of the Aldehyde Dehydrogenase Family (ALDH2) Primary screen (AID 2061308); further: nearly all actives have a fitted effect of over 55% in size
Conditions: ALDH2 enzyme inhibition qHTS, 1536-well; series mostly up to 56 µM

| Structure (SMILES) | Potency |
| --- | --- |
| Cc1cc(C)n2ncc(C(=O)Nc3cccc(C(F)(F)F)c3)c2n1 | inactive |
| CCOC(=O)c1nn(-c2ccccc2)c(=O)c2c(N)scc12 | inactive |
| Cc1cccc(NC(=O)CN2CCC(c3ccccn3)CC2)c1 | inactive |
| O=C1CCCC2=C1C(c1[nH]ncc1Cl)N=C(Nc1nc3cc(F)ccc3o1)N2 (stereo unspecified) | inactive |
| C=Cc1ccc(C(=O)N2CCCC(CCC(=O)N3CCN(c4ccccn4)CC3)C2)cc1 (stereo unspecified) | inactive |
| N#Cc1cnc(N[S+](=O)([O-])c2ccc(Nc3nc(-c4ccccc4)cs3)cc2)s1 | inactive |
| COC(=O)C1CCN(C(=O)c2ccc3c(c2)ncn3-c2cccc(C)c2)CC1 | inactive |
| CCC(C)/C=C(C)/C=C/C1=CC2=C(Cl)C(=O)C(C)(OC(C)=O)C(=O)C2(O)C(OC)O1 (stereo unspecified) | inactive |
| O=S(=O)(c1ccc2c(c1)OCCO2)C1CCC(S(=O)(=O)c2c(F)cccc2F)CC1 (stereo unspecified) | inactive |
| Oc1cccc2cc(CNc3ccccc3F)cnc12 | inactive |
| c1nc(N2CCCCC2)c2cc(-c3ccc4c(c3)OCO4)ccc2n1 | inactive |
| COc1cccc(C(=O)Nc2ccc(-c3nc4ccccc4[nH]3)cc2)c1 | inactive |
| Cc1ccc(-c2ccc(=O)n(CC(=O)N(C)CCN(C)C)n2)cc1 | inactive |
| Cc1cc(C)nc(NC(=S)N2CCN(c3ccc([N+](=O)[O-])c4cccnc34)CC2)c1 | inactive |
| COc1ccc(CCc2nc3c(C)c(-c4c(C)noc4C)c(C)cc3n2CCN2CCOCC2)cc1 | inactive |
| O=S(=O)(c1ccc(Cl)cc1)N1CCN(S(=O)(=O)c2ccc3c(c2)OCCO3)CC1 | inactive |
